From the supplement of paper PMC7380943

Columns and labels:
[1] = test system: CLZ3 (HCA2 human fibroblast dual HR-NHEJ reporter); test: NHEJ repair efficiency (GFP+ cells) relative to control (log10 fold); higher = more non-homologous end joining; conditions: 5 µM; doxycycline 0.5 ug/mL
[2] = test system: CLZ3 (HCA2 human fibroblast dual HR-NHEJ reporter); test: HR repair efficiency (tdTomato+ cells) relative to control (log10 fold); higher = more homologous recombination; conditions: 5 µM; doxycycline 0.5 ug/mL
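Throughout, for HR repair efficiency (tdTomato+ cells) relative to control: compound given one day before doxycycline, which switches on I-SceI endonuclease expression to create double-strand breaks within the integrated reporter.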
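Throughout, for NHEJ repair efficiency (GFP+ cells) relative to control: compound given one day ahead of doxycycline, which switches on I-SceI endonuclease to cut the chromosomally integrated reporter and create DSBs.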

Row | SMILES | NHEJ repair efficiency (log10) [1] | HR repair efficiency (log10) [2]
1 | C[C@@H]1O[C@@H](O[C@@H]2[C@@H](O)[C@H](OCCc3ccc(O)c(O)c3)O[C@H](COC(=O)/C=C/c3ccc(O)c(O)c3)[C@H]2O)[C@H](O)[C@H](O)[C@H]1O [Isoacteoside] | -0.112 | 0.017
2 | O=C(/C=C/c1ccc(O)c(O)c1)OC1CC(OC(=O)/C=C/c2ccc(O)c(O)c2)(C(=O)O)CC(O)C1O (stereo unspecified) [1,3-Dicaffeoylquinic Acid] | 0.0818 | -0.0122
3 | Oc1cc(O)cc(/C=C/c2ccc(O)c(O)c2)c1 [Piceatannol] | 0.0759 | 0.0923
4 | O=C(O)C1=C[C@@H](O)[C@@H](O)[C@H](O)C1 [Shikimic Acid] | 0.128 | 0.17
5 | O=c1c(-c2ccc(O)cc2)coc2cc(O)cc(O)c12 [Genistein] | -0.0971 | -0.179
6 | O=C(O)c1ccc(O)c(O)c1 [3,4-Dihydroxybenzoic acid] | 0.00743 | -0.033
7 | C[C@H]1[C@H](C)CC[C@]2(C(=O)O[C@@H]3O[C@H](CO[C@@H]4O[C@H](CO)[C@@H](O[C@@H]5O[C@@H](C)[C@H](O)[C@@H](O)[C@H]5O)[C@H](O)[C@H]4O)[C@@H](O)[C@H](O)[C@H]3O)CC[C@]3(C)C(=CC[C@@H]4[C@@]5(C)C[C@@H](O)[C@H](O)[C@@](C)(CO)[C@@H]5[C@H](O)C[C@]43C)[C@H]12 [Madecassoside] | 0.0946 | 0.19
8 | C[C@@H]1CC[C@@]2(OC1)O[C@H]1C[C@H]3[C@@H]4CC[C@H]5C[C@@H](O)CC[C@]5(C)[C@H]4CC[C@]3(C)[C@H]1[C@@H]2C [Tigogenin] | 0.0196 | 0.0468
